# The whole screen tested about 330,000 compounds, of which about 1,900 (0.58%) were called active. Another 4% or so got no clear call; they are omitted. A selection follows. Results with a measured potency or affinity are listed apart. Unmarked numbers belong to inactive results. Rule as the data show it: inconclusive = inhibition above about 70% without an active follow-up result; inactive = below that.
# Assay: M. tuberculosis growth inhibition, HTS (AID 449762);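 also: bacterial growth assessed after seven days of incubation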
# Conditions: M. tuberculosis H37Rv growth inhibition, 7H9 media; at 25 µM; active compounds read high
row,Structure (SMILES),inhibition [%]
1,CN(C)S(=O)(=O)c1ccc(C(=O)/C=C/c2cccnc2)cc1,18.5
2,Cc1ccc(OCCCN2C(=O)C(=O)c3cccc(C)c32)cc1,9.09
3,Cc1cccc2c1N(CCOc1ccc(C(C)(C)C)cc1)C(=O)C2=O,4.9
4,COc1ccc(N2CCN(C(=O)CCc3nnc4ccc(N5CCOCC5)nn34)CC2)cc1,-1.82
5,CCOc1cc(N)c(Cl)cc1C(=O)NCC1CN(Cc2ccc(F)cc2)CCO1 (stereo not given),-1.66
6,COc1cc(N)c(Cl)cc1C(=O)NC1CN2CCC1CC2 (stereo not given),4.28
7,COc1ccc(S(=O)(=O)N2CCOC2CNC(=O)C(=O)NCc2ccco2)cc1 (stereo not given),0.26
8,CCC(C)Nc1nc(Cl)nc(NCCOc2ccccc2)n1 (stereo not given),5.37
9,O=C(CCC(=O)N(CC(=O)NC1CCCCC1)CC1CCCO1)Nc1nccs1 (stereo not given),-1.08
10,Cc1c(Cl)cccc1NC(=O)c1cc(-c2ccco2)on1,3.35
11,O=C(Nc1cccnc1Cl)c1cc(-c2ccc(Cl)cc2)on1,5.26
12,O=[N+]([O-])c1ccc(-c2cnc(SCc3ccccc3Cl)[nH]2)cc1,-2.76
13,COc1ccccc1CSc1ncc(-c2ccc([N+](=O)[O-])cc2)[nH]1,-2.06
14,COCC(=O)N1CCC(Oc2cccc(C(=O)NCc3ccccn3)c2)CC1,-0.85
15,O=C(O)CCN1C(=O)C(=C2CCCCCC2)SC1=S,-3.58
16,CCCCN1C(=O)/C(=C2/C=CC=CN2C)SC1=S,-5.48
17,CCCCn1nc2cc(C(=O)NCc3ccc(OC(F)(F)F)cc3)ccc2c1OC,6.36
18,O=C(NN1CCOCC1)C12CC3CC(CC(C3)C1)C2,-3.63
19,COc1ccc2c3c([nH]c2c1)C1CC2C(CC(O)C(OC)C2C(=O)O)CN1CC3 (stereo not given),-4.38
20,COc1ccc2c3c([nH]c2c1)[C@H]1C[C@H]2[C@H](C[C@@H](O)[C@H](OC)[C@H]2C(=O)O)CN1CC3,1.26

row,Structure (SMILES),inhibition [%]
1,C=Cn1nc(C)c2ccccc2c1=O,-3.9
2,COC(=O)c1cc(=O)n(Cc2ccc(F)cc2)c(=Nc2ccccc2)s1,4.7
3,COC(=O)c1cc(=O)n(CCc2ccccc2)c(=Nc2ccc(F)cc2)s1,4.1
4,COc1cccc(NC(=O)[C@H](CC(C)C)NC(=O)N2CCn3c2nc2ccccc23)c1,11.4
5,NC(=O)[C@H](Cc1cc2ccccc2s1)NC(=O)[C@@H]1CC2(CC(c3cccc(NC(=O)[C@@H]4CCC(=O)N4)c3)=NO2)CN1C(=O)c1ccccc1 (stereo not given in full),-4.74
6,NC(=O)C1CCN(CCCNC2CC(=O)N(Cc3ccc(N4CCCC4=O)cc3)C2=O)CC1 (stereo not given),-6.69
7,Nc1cc(C(=O)OCC(=O)NNC(=O)c2ccccc2F)ccc1Cl,25.6
8,Nc1cc(C(=O)OCC(=O)NNC(=O)c2ccccc2)ccc1Cl,35.4
9,CCOc1cc(Cl)c(CNCCCN2CCOCC2)cc1OC,5.34
10,CCOC(=O)c1c(C)[nH]c(C(=O)COC(=O)c2cc(C)oc2C)c1C,-7.77
11,N#Cc1ccc(-c2ccc3c(c2)OCO3)nc1SCC(=O)OCc1ccccc1,-7.31
12,COc1ccc(-c2ccc(C#N)c(SCC(=O)NCCc3ccccc3)n2)cc1OC,8.95
13,S=C(NC1CCCCC1)N1CCN(Cc2ccccc2Cl)CC1,1.74
14,COc1ccc2c(COC(=O)CCS(=O)(=O)c3ccccc3)cc(=O)oc2c1,-17.5
15,O=c1[nH]c(CSc2ccccn2)nc2ccccc12,3.19
16,Cn1c(SCc2nc3ccccc3c(=O)[nH]2)nc2ccccc21,1.19
17,O=C(c1ccco1)N1CCN(C(=S)Nc2ccc(Br)cc2Cl)CC1,-10.4
18,COC(=O)c1cc(-c2ccccc2)on1,69.8
19,COc1cccc(-c2cc(C(=O)O)no2)c1,-0.44
20,CCOc1ccc(NC(=O)COc2nsnc2N2CCOCC2)cc1,-1.39

row,Structure (SMILES),inhibition [%]
1,CCN(c1ccccc1)S(=O)(=O)c1ccc(Cl)c(NC(=O)COC(=O)c2ccc[nH]c2=O)c1,-8.08
2,CCCCCCn1nc(C(=O)OCC(=O)c2c(N)n(C)c(=O)n(C)c2=O)c2ccccc2c1=O,9.07
3,COc1ccc(C2=NCCn3nc4cc(OC)ccc4c32)cc1,1.06
4,COc1ccc2c3n(nc2c1)CCN=C3c1ccc(Cl)cc1,4.84
5,Cc1ccc2[nH]c(C)c(CCNC(=O)c3c(N)no[n+]3[O-])c2c1,-0.11
6,O=C(NCCCn1ccnc1)c1cc2cc([N+](=O)[O-])ccc2oc1=O,-5.35
7,O=C(NC1CCCCC1)C(c1cccs1)N(CC1CCCO1)C(=O)c1csnn1 (stereo not given),-12
8,CC(=O)c1ccc(S(=O)(=O)N2CCc3ccccc3C2)cc1,0.34
9,CCOC(=O)N1CCN(C(=O)CSc2nnc(-c3ccccc3OC)o2)CC1,41.9
10,CC1CC(C)CN(C(=O)CSc2nnc(-c3ccc(Cl)s3)o2)C1 (stereo not given),20.5
11,O=C(c1cc2n(n1)C(C(F)(F)F)CC(c1ccc(F)cc1)N2)N1CCCC1 (stereo not given),-3.19
12,O=C(Nc1cccnc1Cl)c1cccc(F)c1,9.84
13,CC(C)NC(=O)COC(=O)c1cc(Br)ccc1Cl,21.9
14,CC(C)(C)NC(=O)COC(=O)c1ccc(F)cc1Cl,49.4
15,COc1ccc(NC(=O)CCC(=O)Nc2nnc(C3CCCCC3)s2)c(OC)c1,7.63
16,OCC1(Cc2cccc(Cl)c2)CCCN(Cc2ccc(F)c(F)c2)C1 (stereo not given),16.1
17,Cc1cc(CN2CCCC(CO)(Cc3cccc(Cl)c3)C2)n[nH]1 (stereo not given),2.25
18,c1ccc(-c2nc3ccccc3[nH]2)cc1,9.27
19,c1ccc2nc3c(nc2c1)[nH]c1ccccc13,-2.41
20,CC1(C)Cc2c(cnn2-c2cccc(F)c2)C(NC(=O)CSc2ccncc2)C1 (stereo not given),-11.2
